Bioassay records: PubChem, National Center for Advancing Translational Sciences (NCATS)
Sampled rows, rich in hits. Any-hit rate of the full collection: about 8.5%.
Coupling enz = coupling enzyme interference in Giardia aldolase counter-screen. coupling enzyme system counterscreen, AmpLite Red fluorescence. activity change, negative = inhibition, % at 58.2 µM, hits read low. 0.67% of 290,000 active; in the data active = activity change below about -30%
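Counterscreen lacking aldolase: glyceraldehyde-3-phosphate coupling-enzyme reagent preincubated 10 min at RT with compound (at 57.5 uM final), then substrate/coupling system with AmpLite Red added; fluorescence read at 525/598 nm after 20 min RT.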
Sfp PPTase inh = blocks B. subtilis Sfp PPTase activity; Q9F4F7; Biochemical Sfp PPTase activity, qHTS; Potency, µM, for inactives: largest response in the series, negative = inhibition, usual class: inhibitors; 3.5% of 310,000 active; AID 1490; active = well fitted curve in the direction sought with a large enough effect; inconclusive = small, poorly fitted or top-dose-only effect, or another doubt; inactive = no such curve, though single readings can be large; an effect the other way counts as inactive or inconclusive;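 also: the enzyme is Sfp with the accession as filed and its product quenches rhodamine fluorescence; potency is read from the fitted curve at half-maximal effect; 0% = enzyme reaction without inhibitor and -100% = no enzyme wells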
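Buffer: 50 mM Hepes-Na pH 7.6, 10 mM MgCl2, 0.01% Nonidet P-40, 0.01% BSA. Enzyme 15 nM, pre-exposed to compound 15 min; substrates then added and fluorescence change tracked over 30 min.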
KDM4E inh = JMJD2E (human) inhibition; B2RXH2; JMJD2E catalytic domain, FDH-coupled NADH fluorescence (FDH is formaldehyde dehydrogenase); Potency, µM (series often up to 57.1 µM), inactives show top-dose activity change, negative = inhibition, usual class: inhibitors; 1.6% of 230,000 active;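 also: potency is read from the fitted curve at half-maximal effect; 0% = wells with enzyme and -100% = buffer wells without enzyme; nearly all actives have a fitted effect of over 50% in size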
GoLoco inh red = RGS12 GoLoco-Gai1 interaction inhibition | P63096 | Gai1:RGS12 GoLoco peptide FP, rhodamine, 10 min | Potency, µM (titrated, usually from 61.6 µM), inactives show top-dose activity, negative = inhibition, hits mostly inhibitors | 0.44% of 230,000 active; active = well fitted inhibition curve with a large enough effect, not every such curve was filed as active; inactive = no such curve, though single readings can be large or run the other way; also: potency is read from the fitted curve at half-maximal effect; nearly all actives have a fitted effect of over 30% in size
Target sequence (P63096 whole entry, looked up): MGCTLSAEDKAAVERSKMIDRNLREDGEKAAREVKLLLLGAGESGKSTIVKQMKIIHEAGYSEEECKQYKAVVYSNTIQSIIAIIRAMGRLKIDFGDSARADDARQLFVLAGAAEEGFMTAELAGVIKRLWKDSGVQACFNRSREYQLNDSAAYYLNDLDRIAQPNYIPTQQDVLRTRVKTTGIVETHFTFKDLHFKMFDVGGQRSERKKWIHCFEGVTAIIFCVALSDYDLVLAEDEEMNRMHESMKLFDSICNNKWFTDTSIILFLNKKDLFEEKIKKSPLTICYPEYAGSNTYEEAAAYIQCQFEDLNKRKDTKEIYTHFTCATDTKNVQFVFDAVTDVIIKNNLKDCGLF
NPSR antag = neuropeptide S receptor (human) antagonism, cAMP | Q6W5P4 | CHO-NPSR cells, cAMP TR-FRET, antagonist mode | Potency, µM (series often up to 38.3 µM), for inactives: at the highest dose activity change, negative = inhibition, hits mostly inhibitors | 1% of 220,000 active | AID 1461; active = well fitted curve in the direction sought with a large enough effect; inconclusive = small, poorly fitted or top-dose-only effect, or another doubt; inactive = no such curve, though single readings can be large; an effect the other way counts as inactive or inconclusive; also: potency is read from the fitted curve at half-maximal effect; nearly all actives have a fitted effect of over 50% in size
Target sequence (Q6W5P4 whole entry, looked up): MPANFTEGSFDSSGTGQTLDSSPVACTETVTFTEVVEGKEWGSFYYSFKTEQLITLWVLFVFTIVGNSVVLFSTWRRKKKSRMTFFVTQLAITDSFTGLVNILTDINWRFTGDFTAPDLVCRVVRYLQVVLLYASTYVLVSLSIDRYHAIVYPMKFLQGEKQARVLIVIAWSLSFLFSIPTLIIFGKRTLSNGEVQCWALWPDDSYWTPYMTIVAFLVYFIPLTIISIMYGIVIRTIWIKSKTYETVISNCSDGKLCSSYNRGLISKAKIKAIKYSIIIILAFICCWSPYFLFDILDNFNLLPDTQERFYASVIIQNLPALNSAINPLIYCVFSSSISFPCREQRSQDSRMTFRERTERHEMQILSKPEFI
ALDH1A1 inh = blocks purified human ALDH1A1 activity; P00352; Purified ALDH1A1, NADH fluorescence, propionaldehyde substrate; Potency, µM (doses to about 75.3 µM), for inactives: top-dose activity, negative = inhibition, most hits filed as inhibitors; 7.3% of 220,000 active;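 also: potency is read from the fitted curve at half-maximal effect; plate controls were no enzyme wells and a reference inhibitor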
Numbers without * were called inactive; u = inconclusive; x = no result shown; [ ] = another dose, or the depositor's remark. Unless noted, calls follow the shape of the dose curve; as a rule, active = well fitted inhibition curve with a large enough effect (not every such curve was filed as active); inconclusive = small, poorly fitted or top-dose-only effect, or another doubt; inactive = no such curve, though single readings can be large or run the other way. Unless noted, % is scaled to controls: 0 for no effect and ±100 for the full control effect.

SMILES	Coupling enz	Sfp PPTase inh	KDM4E inh	GoLoco inh red	NPSR antag	ALDH1A1 inh
COC(=O)C1=C(C(=O)OC)[C@@H]2N(C)c3ccccc3[C@@]23C[C@@H](C(=O)OC)N(S(=O)(=O)c2ccc(C(F)(F)F)cc2)C3=N1	-2.2	-6.9%	3.3%[11.4 µM]	3.5%[14.2 µM]	x	2.4%[13.5 µM]
COCCn1c(CCC(=O)O)ccc1-c1cccs1	-0.4	-10.0%	u	-3.8%	-2.9%	u
COc1ccc(C2C(C#N)=C(N)SC(N)=C2C#N)cc1OC	-25.5	u	-28.1%	59.7%	-10.0%[46.1 µM]	28.2µM*
CCOCCCn1c(SCC(=O)Nc2ccc(OC)cc2)nc2ccccc2c1=O	3.4	50.1µM*	x	x	x	x
Cc1cc(C)n(-c2cc(N3CCN(C(=O)c4cccc(F)c4)CC3)ccc2[N+](=O)[O-])n1	-2.5	0.0%	3.3%	-9.2%	-5.3%	4.47µM*
Cc1cccc(-c2n[nH]c(=S)n2/N=C/c2ccco2)c1	-0.5	-25.2%	-1.9%	6.4%	28.4%	x
CC1CCN(S(=O)(=O)c2ccc(NC(=O)CSc3nnnn3C)cc2)CC1	-3.0	6.8%	6.4%	-5.8%	-5.5%[46.1 µM]	0.3%
CCN1CCN(CC(=O)Nc2nc3ccc(OC)cc3s2)CC1	1.4	89.1µM*	u	-3.1%	-23.1%[46.1 µM]	u
Cc1ccc2nc(C)c(C(=O)NN=C3CCN(C)CC3)n2c1	0.3	2.9%	3.0%	17.7%	15.1%	7.94µM*
CCOC(=O)c1c(N)sc(-c2ccccc2)c1C	1.9	u	-1.3%	-1.3%	u	u
CCn1c(Cc2ccccc2)nnc1SCC(=O)Nc1ccccc1N1CCOCC1	1.6	8.4%	2.3%	2.8%	-28.1%[46.1 µM]	8.91µM*
CC(Nc1nc(-c2ccc3c(c2)NC(=O)CO3)cs1)c1ccccc1 (configuration not stated)	-4.6	-11.6%	-4.4%	-8.5%	-52.3%	6.31µM*
COc1ccc(CNC(=O)CSc2cccc3cccnc23)cc1	1.9	-5.3%	u	1.1%	-14.9%	x
O=C(CN(Cc1ccccc1Cl)C(=O)c1ccc(CN2CCOCC2)o1)NCc1ccccc1	1.3	-0.8%	-4.2%	2.7%	u	12.6µM*
Cc1cccc(NS(=O)(=O)c2cc(C(=O)N3CCOCC3)ccc2Cl)c1	-8.0	-0.9%	-2.6%	-3.9%	-9.0%	-4.2%
O=c1cnc2cnc(N3CCNCC3)nc2n1Cc1ccc(F)cc1	1.3	2.5%	x	8.91µM*	x	u
O=C1c2ccccc2S(=O)(=O)N1CC1CC(c2ccc(Cl)cc2)=NO1 (configuration not stated)	-1.7	2.6%	-2.9%	7.7%	-2.6%	5.62µM*
COc1ccc(Nc2ncc(C(=O)N3CCC(C(N)=O)CC3)c3ccccc23)cc1	-1.4	11.2%	-1.7%	5.6%	-15.4%[46.1 µM]	17.2%
N#Cc1cccc(NC(=O)CSc2ccc3c4c(cccc24)C(=O)c2ccccc2-3)c1	-0.8	11.4%	8.4%	11.2µM*	-17.9%[46.1 µM]	17.8µM*
Cc1cc(C)n2cc(CSc3ncn[nH]3)nc2n1	0.6	-2.8%	u	5.2%	12.8%	u
CCCCNc1cnn(-c2ccccc2)c(=O)c1Cl	-2.2	3.1%	u	13.7%	-0.5%	-2.7%
CCOC(=O)c1nnn(CC(=O)N2N=C(c3ccc(Cl)cc3)CC2c2ccc(OC)cc2)c1C(=O)OCC (configuration not stated)	-3.8	8.3%	31.6µM*	-1.0%	-16.9%[46.1 µM]	-5.2%
O=C(CSc1nnc(-c2ccccc2)n1Cc1ccco1)Nc1ccc2c(c1)OCCO2	7.3	44.7µM*	-8.2%	-3.3%	-16.4%[46.1 µM]	u
C[C@@H](Oc1ccc(Oc2cnc3ccc(Cl)cc3n2)cc1)C(=O)O	x	x	-1.5%	5.8%	u	u
COc1cc(C2NC(=S)NC(c3ccccc3)=C2C(C)=O)ccc1O (configuration not stated)	0.0	13.3%	14.8%	4.0%	-4.1%	u
SMILES	Coupling enz	Sfp PPTase inh	KDM4E inh	GoLoco inh red	NPSR antag	ALDH1A1 inh
Cc1ccc(S(=O)(=O)NNC(=S)Nc2ccc(Cl)cc2)cc1	8.3	14.4%	2.3%	16.0%	-16.7%	x
Cn1nnnc1SCC1=C(C(=O)O)N2C(=O)[C@@H](NC(=O)[C@@H](O)c3ccccc3)[C@@H]2SC1	-2.1	-16.7%	-4.8%[25.5 µM]	-3.8%[21.6 µM]	x	13.6%[20.9 µM]
Cc1cc(/C=N/NC(=O)c2cccc(N(C)C)c2)c(C)n1-c1cc(C(=O)O)cc(C(=O)O)c1	-0.4	-5.5%	25.1µM*	1.2%	5.2%	-15.6%
O=C(CSc1nnc(-c2c[nH]c3ccccc23)o1)N1c2ccccc2CCc2ccccc21	-1.2	16.6%	-1.2%	-5.1%	u	3.55µM*
COc1ccc(CN2CCN(C(=O)c3cccs3)CC2)c(OC)c1OC	-5.3	u	u	-5.4%	-2.8%[46.1 µM]	17.8µM*
Cc1cc(C)cc(N(CC(=O)N2CCCCCC2)S(C)(=O)=O)c1	1.6	8.3%	x	x	x	x
COCCNc1nc(-c2c(C)noc2C)nc2ccccc12	7.2	1.0%	x	4.8%	x	5.5%
O=C(NCc1ccco1)c1sc(=S)n2c1[nH]c(=O)c1ccccc12	1.5	44.7µM*	1.5%	x	-10.3%[46.1 µM]	-19.1%
O=P(O)(O)c1ccccc1OCCOCCOc1ccccc1P(=O)(O)O	5.1	-13.8%	-20.0%	6.3%	-4.6%[46.1 µM]	u
CCCOc1ccc2oc(=O)c3c(c2c1)CCCN3C(=O)CN1CCN(C(=O)c2ccco2)CC1	2.1	6.7%	u	-4.3%	-6.6%	u
Cn1c(=O)c2c(nc(SCCN3CCCCC3)n2Cc2ccc(Cl)cc2)n(C)c1=O	1.9	2.8%	1.3%	-1.5%	-15.0%[46.1 µM]	6.7%
C=C(C)Cn1c(SCC(=O)N/N=C/c2ccccc2)nc2ccccc2c1=O	3.7	79.4µM*	1.8%	77.3%	-33.1%	19.8%
COc1cc(/C=C2/SC(=S)N(c3ccccc3)C2=O)ccc1Oc1nc(N2CCOCC2)nc(N2CCOCC2)n1	-0.1	u	-2.5%	114.8%	-55.3%	0.398µM*
Cc1ccc(CNC(=O)c2ccc3c(=O)[nH]c4c(C(=O)NCC5CCCO5)sc(=S)n4c3c2)cc1 (configuration not stated)	3.8	u	-4.5%	-3.8%	-45.7%	u
Cc1sc2nc(CSCC(=O)Nc3ccc(OC(F)F)cc3)[nH]c(=O)c2c1C	-6.0	13.1%	-10.7%	43.5%	-12.0%	39.8µM*
O=C(CN1CCN(S(=O)(=O)c2ccc(F)cc2)CC1)Nc1ccc(F)cc1F	3.7	7.0%	x	x	x	x
Cc1ccccc1CCN(C(=O)c1csnn1)C(C(=O)NC1CCCC1)c1ccco1 (configuration not stated)	0.9	2.7%	x	x	x	x
CCS(=O)(=O)c1ccc2oc(Nc3ccc(C(C)C)cc3)nc2c1	2.2	17.8µM*	u	-13.9%	-22.6%[46.1 µM]	3.98µM*
